According to PubChem BioAssay (NCATS):
Inconclusive results are not listed. Where a call stands in place of a potency, no number is given. A number with no mark means an inactive call. Activity calls are given as the source filed them. Calls follow the shape of the dose curve; as a rule, active = well fitted inhibition curve with a large enough effect; inconclusive = small, poorly fitted or top-dose-only effect; inactive = no such curve, though single readings can be large or run the other way.

Test: Primary qHTS for small molecule stabilizers of the endoplasmic reticulum resident proteome: Secreted ER Calcium Modulated Protein (SERCaMP) assay (AID 1508630)
Conditions: SH-SY5Y GLuc-SERCaMP (Gaussia luciferase released on ER calcium loss) secretion, thapsigargin, luminescence; series mostly up to 38.4 µM; activity change, negative = inhibition: at the top concentration
Excerpt: Assay Provider: Brandon K. Harvey Ph.D.
National Institute on Drug Abuse, National Institutes of Health, Baltimore, MD
Endoplasmic reticulum (ER) dysregulation is associated with human pathologies including neurodegenerative, cardiovascular, muscular, and diabetic conditions. Maintenance of ER calcium is critical for functions of the ER and its depletion can lead to loss of ER resident proteins, in a process termed exodosis. Therapeutic compounds capable of attenuating the redistribution of ER proteins under pathological conditions may slow or stop disease progression. To identify such compounds, we performed a quantitative high-throughput screen (qHTS) using the SERCaMP assay, which monitors secretion of ER resident proteins triggered by calcium depletion.
SERCaMP was initially developed as a reporter of ER calcium homeostasis using a Gaussia luciferase with a modified signal peptide and carboxy-terminus (GLuc-SERCaMP), modifications that confer secretion of the reporter in response to ER calcium depletion (Henderson et al., 2014). The assay was used to screen 9,501 compounds, including a collection of drugs approved by the FDA (US), EMA (EU), NHI (Japan), and HC (Canada) regulatory agencies (Huang et al., 2011). Since the SERCaMP reporter reflects the exodosis phenomenon (Trychta et al., 2018a), compounds identified in the screen have the potential to prevent exodosis by different mechanisms such as stabilizing ER calcium or augmenting ERS retrieval.
1. Henderson, M.J., Wires, E.S., Trychta, K.A., Richie, C.T., and Harvey, B.K. (2014). SERCaMP: a carboxy-terminal protein modification that enables monitoring of ER calcium homeostasis. Mol Biol Cell 25, 2828-2839.
2. Huang, R., Southall, N., Wang, Y., Yasgar, A., Shinn, P., Jadhav, A., Nguyen, D.T., and Austin, C.P. (2011). The NCGC pharmaceutical collection: a comprehensive resource of clinically approved drugs enabling repurposing and chemical genomics. Sci Transl Med 3, 80ps16.
3. Trychta, K.A., Back, S., Henderson, M.J., and Harvey, B.K. (2018a). KDEL Receptors Are Differentially Regulated to Maintain the ER Proteome under Calcium Deficiency. Cell Rep 25, 1829-1840 e1826.
SEQUENCE No. (1, 2, 3, etc.); […] (e.g., Cells, Incubation, Reagent, etc.); VALUE and DESCRIPTION.
1; Reagent; 5 uL; 1000 SH-SY5Y cells per wells
3; Compound; 23 nL; Control inhibitor / compound library
5; Reagent; 100 nM; Thapsigargin
7; Reagent; 1 uL; 0.5x coelenterazine
8; Detection; Luminescence; ViewLux imaging system
NOTES (numbers refer to sequence above)
1; SH-SY5Y human neuroblastoma cells stably expressing GLuc-SERCaMP (SH-SY5Y-GLuc-ASARTDL) cells were seeded in 1,536 well white tissue culture treated plates (Corning, Cat# 7464) in DMEM-high glucose-sodium pyruvate (ThermoFisher Scientific, Cat #10569) supplemented with 10% bovine growth serum (Hyclone), 10 U/ml penicillin (Gibco), 10 ug/ml streptomycin (Gibco), and 20 mM HEPES.
2; Assay plates were incubated for 5 hour at 37C in a humidified incubator containing 5% CO2.
3; qHTS libraries (23 nl, final concentrations of 1.53 uM, 7.67 uM, 38.3 uM) or controls (neutral control: DMSO, positive control: dantrolene) were added using a Kalypsis pin-tool Robotic System equipped with 1536 pinheads.
4; Cells were then incubated for 16 hours at 37C, 5% CO2.
5; Thapsigargin was added at 100 nM to deplete ER calcium stores.
6; Cells were incubated for 4 hour (37 °C, 5% CO2)
7; Gaussia luciferase in the medium was measured by adding 1 ul of 0.5x coelenterazine (final concentration 0.07x) prepared in Gaussia Luciferase Glow Assay Buffer (Pierce), without addition of the Cell Lysis Buffer Reagent.
8; Luminescence was measured using a ViewLux […] CCD imaging system (Perkin Elmer) equipped with clear filters. […] The same controls were also used for the calculation of the Z' factor, a measure of assay quality control, as previously described (Zhang et al., 1999). […]

**Q.** For `NC12CC3CC(CC(C3)C1)C2`, which Potency is on record?
**A.** The Potency was “inactive”.

**Q.** Which Potency does the source give for `CN(C)c1nc(N(C)C)nc(N(C)C)n1` here?
**A.** The Potency was “inactive”.

**Q.** Which Potency does the source give for `Clc1ccc(C(c2ccccc2Cl)C(Cl)Cl)cc1` (stereo not given) here?
**A.** Its Potency is “inactive”.

**Q.** For `COc1ccc(C2CNC(=O)C2)cc1OC1CCCC1` (stereo not given), which Potency is on record?
**A.** Its Potency is “inactive”.

**Q.** With `O=C1N(c2ccccc2)c2ccccc2C1(Cc1ccncc1)Cc1ccncc1` as the compound, how does the Potency read?
**A.** The Potency was “inactive”.

**Q.** With `Cc1ccc(-c2cc(C(F)(F)F)nn2-c2ccc(S(N)(=O)=O)cc2)cc1` as the compound, how does the Potency read?
**A.** Its Potency is “inactive”.

**Q.** Which Potency does the source give for `CCc1cccc2c3c([nH]c12)C(CC)(CC(=O)O)OCC3` (stereo not given) here?
**A.** Its Potency is “inactive”.

**Q.** For `CC#C[C@]1(O)CC[C@H]2[C@@H]3CCC4=CC(=O)CCC4=C3[C@@H](c3ccc(N(C)C)cc3)C[C@@]21C`, which Potency is on record?
**A.** The Potency was “inactive”.

**Q.** For `Cn1c(=O)c2c(ncn2C)n(C)c1=O`, which “activity change, negative = inhibition” value is on record?
**A.** The value was 58.5%.

**Q.** For `COc1cc2nc(N(C)CCCNC(=O)C3CCCO3)nc(N)c2cc1OC` (stereo not given), which Potency is on record?
**A.** The Potency was “inactive”.

**Q.** For `CN(C)CCOC(c1ccccc1)c1ccccc1`, which Potency is on record?
**A.** Its Potency is “inactive”.

**Q.** With `Nc1c2c(nc3ccccc13)CCCC2` as the compound, how does the Potency read?
**A.** The Potency was “inactive”.

**Q.** With `CS(=O)(=O)CCNCc1ccc(-c2ccc3ncnc(Nc4ccc(OCc5cccc(F)c5)c(Cl)c4)c3c2)o1` as the compound, how does the “activity change, negative = inhibition” value read?
**A.** The value was 0%.

**Q.** For `CN1C2CCC1CC(OC(=O)C(CO)c1ccccc1)C2` (stereo not given), which “activity change, negative = inhibition” value is on record?
**A.** Its value is -27.9%.

**Q.** For `Cc1cn([C@H]2C=C[C@@H](CO)O2)c(=O)[nH]c1=O`, which Potency is on record?
**A.** Its Potency is “inactive”.

**Q.** For `CCOC(=O)c1ncn2c1CN(C)C(=O)c1cc(F)ccc1-2`, which Potency is on record?
**A.** Its Potency is “inactive”.

**Q.** With `CN1CCN(CCCN2c3ccccc3Sc3ccc(Cl)cc32)CC1` as the compound, how does the “activity change, negative = inhibition” value read?
**A.** The value was -32.2%.

**Q.** With `Cn1ccc2cc3c(cc21)CCN3C(=O)Nc1cccnc1` as the compound, how does the Potency read?
**A.** The Potency was “inactive”.

**Q.** With `CC1(CN2CCC(n3c(=O)[nH]c4ccccc43)CC2)OCc2ccccc2-n2cccc21` (stereo not given) as the compound, how does the “activity change, negative = inhibition” value read?
**A.** Its value is 0%.

**Q.** For `CC(C)(Oc1ccc(C2CC2(Cl)Cl)cc1)C(=O)O` (stereo not given), which Potency is on record?
**A.** Its Potency is “inactive”.

**Q.** With `COc1cc2nc(N3CCN(C(=O)c4ccco4)CC3)nc(N)c2cc1OC` as the compound, how does the Potency read?
**A.** The Potency was “inactive”.

**Q.** For `CN1C(C(=O)Nc2ccccn2)=C(O)c2ccccc2S1(=O)=O`, which Potency is on record?
**A.** Its Potency is “inactive”.

**Q.** For `O=c1[nH]cc(F)c(=O)[nH]1`, which Potency is on record?
**A.** The Potency was “inactive”.

**Q.** Which Potency does the source give for `Cc1cc(C(C)(C)C)c(O)c(C)c1CC1=NCCN1` here?
**A.** The Potency was “inactive”.

**Q.** Which Potency does the source give for `Cc1cc(C(C)(C)C)cc(C)c1CC1=NCCN1` here?
**A.** The Potency was “inactive”.

**Q.** For `Cc1ccccc1N1C(=O)c2cc(S(N)(=O)=O)c(Cl)cc2NC1C` (stereo not given), which Potency is on record?
**A.** The Potency was “inactive”.

**Q.** For `O=C(c1ccc(F)cc1)C1CCN(CCn2c(=O)[nH]c3ccccc3c2=O)CC1`, which Potency is on record?
**A.** Its Potency is “inactive”.

**Q.** With `CC[N+](CC)(CC)CCOc1cccc(OCC[N+](CC)(CC)CC)c1OCC[N+](CC)(CC)CC` as the compound, how does the Potency read?
**A.** Its Potency is “inactive”.

**Q.** Which Potency does the source give for `O=C(C1CCCCC1)N1CC(=O)N2CCc3ccccc3C2C1` (stereo not given) here?
**A.** The Potency was “inactive”.

**Q.** For `COc1ccccc1OCCNCC(O)COc1cccc2[nH]c3ccccc3c12` (stereo not given), which “activity change, negative = inhibition” value is on record?
**A.** Its value is -39.4%.

**Q.** For `COC(=O)Nc1nc2ccc(C(=O)c3cccs3)cc2[nH]1`, which Potency is on record?
**A.** Its Potency is “inactive”.

**Q.** For `OCCN(CCO)c1nc(N2CCCCC2)c2nc(N(CCO)CCO)nc(N3CCCCC3)c2n1`, which Potency is on record?
**A.** Its Potency is “inactive”.

**Q.** Which Potency does the source give for `Clc1ccc2c(c1)C(N1CCNCC1)=Nc1ccccc1O2` here?
**A.** The Potency was “inactive”.

**Q.** Which Potency does the source give for `CCCCc1oc2ccccc2c1C(=O)c1cc(I)c(OCCN(CC)CC)c(I)c1` here?
**A.** The Potency was “inactive”.

**Q.** For `CCN1CCCC1CNC(=O)c1cc(S(=O)(=O)CC)c(N)cc1OC` (stereo not given), which Potency is on record?
**A.** The Potency was “inactive”.

**Q.** For `CC(C)NCC(O)c1ccc(O)c(O)c1` (stereo not given), which “activity change, negative = inhibition” value is on record?
**A.** The value was 68%.

**Q.** Which “activity change, negative = inhibition” value does the source give for `CCCNCC(O)COc1ccccc1C(=O)CCc1ccccc1` (stereo not given) here?
**A.** Its value is -5.57%.

**Q.** Which Potency does the source give for `CC(COc1ccccc1)N(CCCl)Cc1ccccc1` (stereo not given) here?
**A.** Its Potency is “inactive”.

**Q.** For `CCC1(C)CC(=O)NC1=O` (stereo not given), which Potency is on record?
**A.** Its Potency is “inactive”.

**Q.** Which Potency does the source give for `Cc1cn([C@H]2C[C@H](N=[N+]=[N-])[C@@H](CO)O2)c(=O)[nH]c1=O` here?
**A.** Its Potency is “inactive”.
